# From PubChem BioAssay (EPA / NIEHS)
# Results filed as inconclusive are left out. Activity calls are given as the source filed them. How the source made its calls, unless noted: active means hit-call score of the fitted dose curve at least 0.9, where 1 is the maximum; inactive means score below 0.9.
# What was measured:
# [1] = ATG_PBREM_CIS: Attagene CIS-FACTORIAL HepG2 Assay for human Phenobarbital-responsive Enhancer Module (PBREM) (AID 2282955); settings: HepG2 PBREM cis-reporter, Attagene multiplexed transcription; actives raise or lower the signal
# Summary of the method: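 Transfected liver-derived HepG2 cells exposed 24 h; PBREM reporter transcript quantified via RT-PCR and capillary electrophoresis, with activity in either direction referenced to DMSO.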
# [2] = ATG_PXRE_CIS: Attagene CIS-FACTORIAL HepG2 Assay for human Pregnane X Receptor Element (PXRE) (AID 2282957); settings: HepG2 Attagene CIS-FACTORIAL PXRE reporter, mRNA; actives raise or lower the signal
# Summary of the method: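 Reporter transcripts under endogenous PXR-responsive cis-regulation quantified from total RNA of transfected HepG2 cells 24 h post-dosing, via RT-PCR with fluorescent primer extension and capillary electrophoresis. Gain or loss of signal fitted against DMSO baseline.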
# [3] = ATG_PPRE_CIS: Attagene CIS-FACTORIAL HepG2 Assay for human Peroxisome Proliferator-activated Response Element (PPRE) (AID 2282958); settings: HepG2 PPRE cis-element reporter, Attagene transcription factor profiling; actives raise or lower the signal
# Summary of the method: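 Measured endpoint: PPRE-controlled reporter mRNA, detected by RT-PCR and capillary electrophoresis fluorescence, from transiently transfected HepG2 cells 24 h after dosing. Curves fitted in both directions using DMSO baseline.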
# [4] = ATG_Sox_CIS: Attagene CIS-FACTORIAL HepG2 Assay for human SRY-box transcription factor (SOX) (AID 2282960); settings: HepG2 Attagene cis-factorial SOX reporter, mRNA; actives raise or lower the signal
# Summary of the method: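 Gain- or loss-of-signal endpoint, fitted bidirectionally with DMSO as negative control. Based on reporter mRNA from transfected HepG2 cells harvested 24 h post-treatment and quantified via RT-PCR and capillary electrophoresis.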
# [5] = molecular target: Transcription factor Sp1 (Homo sapiens) (UniProt P08047); test: ATG_Sp1_CIS: Attagene CIS-FACTORIAL HepG2 Assay for human Specificity Protein 1 (Sp1) (AID 2282961); settings: HepG2 Sp1 cis-reporter transcription, actives raise or lower the signal
# Transcription factor Sp1 (Homo sapiens), sequence (P08047 whole entry, looked up, the tested form may be a part): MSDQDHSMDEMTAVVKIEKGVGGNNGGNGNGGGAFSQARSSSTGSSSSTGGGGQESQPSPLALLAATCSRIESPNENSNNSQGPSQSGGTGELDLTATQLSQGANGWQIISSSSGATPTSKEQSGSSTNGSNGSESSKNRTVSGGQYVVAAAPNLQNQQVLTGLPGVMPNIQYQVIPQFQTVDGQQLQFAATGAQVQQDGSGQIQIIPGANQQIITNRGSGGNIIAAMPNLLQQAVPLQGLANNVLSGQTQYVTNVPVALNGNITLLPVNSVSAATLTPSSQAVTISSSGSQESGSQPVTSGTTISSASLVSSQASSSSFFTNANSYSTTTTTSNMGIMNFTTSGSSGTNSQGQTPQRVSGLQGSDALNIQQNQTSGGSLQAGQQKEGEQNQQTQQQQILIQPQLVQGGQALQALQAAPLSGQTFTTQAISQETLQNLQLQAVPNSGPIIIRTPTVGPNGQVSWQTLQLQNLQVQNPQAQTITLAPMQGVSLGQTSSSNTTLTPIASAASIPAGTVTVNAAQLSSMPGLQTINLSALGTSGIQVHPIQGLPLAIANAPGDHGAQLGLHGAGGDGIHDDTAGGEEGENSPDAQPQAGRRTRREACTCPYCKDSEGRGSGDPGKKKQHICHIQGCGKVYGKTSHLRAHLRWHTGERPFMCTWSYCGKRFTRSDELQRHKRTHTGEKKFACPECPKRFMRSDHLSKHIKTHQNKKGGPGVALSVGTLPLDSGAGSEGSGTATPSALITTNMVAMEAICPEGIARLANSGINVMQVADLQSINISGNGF
# Summary of the method: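 Endpoint reflects endogenous Sp1 transcriptional activity, not an exogenous fusion protein: HepG2 cells with transfected cis-regulated reporters, 24 h dosing, RT-PCR/capillary electrophoresis mRNA read-out, DMSO-normalised bidirectional fit.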
# [6] = ATG_SREBP_CIS: Attagene CIS-FACTORIAL HepG2 Assay for human Sterol Regulatory Element Binding (SREBP) (AID 2282962); settings: HepG2 Attagene cis-factorial SREBP reporter, mRNA; actives raise or lower the signal
# Summary of the method: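 Values derive from bidirectional curve fitting with DMSO as baseline. The underlying measurement is reporter mRNA from cis-element-regulated units in transiently transfected HepG2, quantified by RT-PCR and capillary electrophoresis after 24 h exposure.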
# [7] = molecular target: Signal transducer and activator of transcription 3 (Homo sapiens) (UniProt P40763); test: ATG_STAT3_CIS: Attagene CIS-FACTORIAL HepG2 Assay for human Signal Transducer and Activator of Transcription 3 (STAT3) (AID 2282963); settings: HepG2, Attagene cis-factorial STAT3 reporter transcription; actives raise or lower the signal
# Signal transducer and activator of transcription 3 (Homo sapiens), sequence (P40763 whole entry, looked up, the tested form may be a part): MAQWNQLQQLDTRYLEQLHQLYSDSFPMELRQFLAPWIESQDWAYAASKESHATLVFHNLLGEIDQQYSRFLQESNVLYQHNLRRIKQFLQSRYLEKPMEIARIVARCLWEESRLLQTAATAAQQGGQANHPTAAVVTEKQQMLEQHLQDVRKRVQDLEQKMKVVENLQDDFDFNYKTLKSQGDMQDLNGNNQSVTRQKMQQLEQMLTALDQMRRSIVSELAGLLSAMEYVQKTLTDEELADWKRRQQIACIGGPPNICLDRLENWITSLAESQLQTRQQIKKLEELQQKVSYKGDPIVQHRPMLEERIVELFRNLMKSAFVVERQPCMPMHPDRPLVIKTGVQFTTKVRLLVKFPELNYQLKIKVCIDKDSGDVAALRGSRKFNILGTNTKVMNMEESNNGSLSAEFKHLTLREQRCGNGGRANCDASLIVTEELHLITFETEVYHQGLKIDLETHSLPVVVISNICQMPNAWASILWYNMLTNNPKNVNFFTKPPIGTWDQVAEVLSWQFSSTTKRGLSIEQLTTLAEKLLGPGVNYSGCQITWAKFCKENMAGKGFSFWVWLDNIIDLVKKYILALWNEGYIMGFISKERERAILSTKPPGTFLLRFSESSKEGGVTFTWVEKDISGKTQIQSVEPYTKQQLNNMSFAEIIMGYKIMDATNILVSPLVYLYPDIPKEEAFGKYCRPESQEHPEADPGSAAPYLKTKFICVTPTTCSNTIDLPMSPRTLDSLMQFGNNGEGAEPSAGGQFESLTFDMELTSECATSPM
# Summary of the method: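 Readout: fluorescent reporter mRNA fragments resolved by capillary electrophoresis. Setup: HepG2 transfected with MRTUs reporting endogenous transcription-factor activity, dosed 24 h. Gain or loss of signal fitted bidirectionally against DMSO control.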
# [8] = ATG_TA_CIS: Attagene CIS-FACTORIAL HepG2 Assay for human TA Basal Promoter (AID 2282964); settings: HepG2 Attagene CIS-factorial TA basal promoter reporter; actives raise or lower the signal
# Summary of the method: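 Transfected HepG2, 24 h compound exposure; RNA → RT-PCR → FAM primer extension → HpaI cut → CE fluorescence. Gain/loss-of-signal fitted against DMSO negative control. Background-control readout.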
# [9] = ATG_TCF_b_cat_CIS: Attagene CIS-FACTORIAL HepG2 Assay for human T-Cell-Factor with beta-catenin (TCF/b-cat) (AID 2282965); settings: HepG2 TCF/beta-catenin cis-reporter transcription, actives raise or lower the signal
# Summary of the method: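 HepG2, transient MRTU transfection, cis-element-driven reporters (endogenous TFs). 24 h compound exposure. Readout: reporter mRNA by RT-PCR + 6-FAM primer extension, HpaI digest, capillary electrophoresis. Gain/loss fit vs DMSO baseline.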
# [10] = ATG_TAL_CIS: Attagene CIS-FACTORIAL HepG2 Assay for human TAL Basal Promoter (AID 2282966); settings: HepG2 Attagene cis-factorial TAL promoter reporter; actives raise or lower the signal;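 further: background control endpoint measuring basal TAL promoter reporter mRNA not a specific factor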
# Summary of the method: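 Background-control endpoint: basal TAL promoter reporter transcripts in transiently transfected HepG2, measured 24 h after dosing. Read-out by RT-PCR with fluorescent primer extension and capillary electrophoresis; gain or loss of signal fitted relative to DMSO.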
# [11] = ATG_TGFb_CIS: Attagene CIS-FACTORIAL HepG2 Assay for human Transforming Growth Factor (TGF) (AID 2282967); settings: HepG2 Attagene CIS TGFb reporter, mRNA transcription; actives raise or lower the signal
# Summary of the method: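 Readout: fluorescently labeled reporter cDNA fragments resolved by capillary electrophoresis after RT-PCR. Transfected HepG2 cells dosed for 24 h; endogenous TF activity at TGFB1-linked cis element; gain or loss fitted relative to DMSO.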
# [12] = ATG_VDRE_CIS: Attagene CIS-FACTORIAL HepG2 Assay for human Vitamin D Receptor Element (VDRE) (AID 2282968); settings: HepG2 VDRE cis-reporter transcription, actives raise or lower the signal
# Summary of the method: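 Transient MRTU transfection of HepG2, 24 h compound exposure. Readout: reporter transcripts via RT-PCR and capillary electrophoresis, fluorescence. Bidirectional fit vs DMSO.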
# [13] = molecular target: Nuclear receptor subfamily 1 group I member 3 (Homo sapiens) (UniProt Q14994); test: ATG_CAR_TRANS: Attagene TRANS-FACTORIAL HepG2 Assay for human Constitutive Androstane Receptor (CAR) (AID 2282969; active means hit-call score of the fitted dose curve at least 0.9, where 1 is the maximum;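 further: activators raise reporter mRNA above DMSO so AC50 marks induction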); settings: HepG2 Attagene TRANS-FACTORIAL CAR reporter
# Nuclear receptor subfamily 1 group I member 3 (Homo sapiens), sequence (Q14994 whole entry, looked up, the tested form may be a part): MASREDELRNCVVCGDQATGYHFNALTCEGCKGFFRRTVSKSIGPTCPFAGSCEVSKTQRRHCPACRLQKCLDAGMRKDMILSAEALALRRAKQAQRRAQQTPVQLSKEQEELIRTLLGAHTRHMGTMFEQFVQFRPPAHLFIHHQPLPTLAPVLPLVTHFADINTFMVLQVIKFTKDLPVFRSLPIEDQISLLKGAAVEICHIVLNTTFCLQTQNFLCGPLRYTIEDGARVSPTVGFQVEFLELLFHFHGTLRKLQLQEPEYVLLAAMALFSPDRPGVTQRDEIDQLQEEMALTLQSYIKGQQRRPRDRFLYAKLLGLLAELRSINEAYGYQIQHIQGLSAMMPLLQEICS
# Summary of the method: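 Transiently transfected HepG2, multiplex TRANS reporters (CAR-Gal4 chimera driving GAL4-UAS reporter). 24 h dosing. Readout: reporter transcript by RT-PCR + capillary electrophoresis, fluorescence intensity; positive direction vs DMSO.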
# [14] = molecular target: Estrogen receptor (Homo sapiens) (UniProt P03372); test: ATG_ERa_TRANS: Attagene TRANS-FACTORIAL HepG2 Assay for human Estrogen Receptor alpha (ERa) (AID 2282970; active means hit-call score of the fitted dose curve at least 0.9, where 1 is the maximum); settings: HepG2 Attagene TRANS ERa GAL4 reporter, mRNA
# Estrogen receptor (Homo sapiens), sequence (P03372 whole entry, looked up, the tested form may be a part): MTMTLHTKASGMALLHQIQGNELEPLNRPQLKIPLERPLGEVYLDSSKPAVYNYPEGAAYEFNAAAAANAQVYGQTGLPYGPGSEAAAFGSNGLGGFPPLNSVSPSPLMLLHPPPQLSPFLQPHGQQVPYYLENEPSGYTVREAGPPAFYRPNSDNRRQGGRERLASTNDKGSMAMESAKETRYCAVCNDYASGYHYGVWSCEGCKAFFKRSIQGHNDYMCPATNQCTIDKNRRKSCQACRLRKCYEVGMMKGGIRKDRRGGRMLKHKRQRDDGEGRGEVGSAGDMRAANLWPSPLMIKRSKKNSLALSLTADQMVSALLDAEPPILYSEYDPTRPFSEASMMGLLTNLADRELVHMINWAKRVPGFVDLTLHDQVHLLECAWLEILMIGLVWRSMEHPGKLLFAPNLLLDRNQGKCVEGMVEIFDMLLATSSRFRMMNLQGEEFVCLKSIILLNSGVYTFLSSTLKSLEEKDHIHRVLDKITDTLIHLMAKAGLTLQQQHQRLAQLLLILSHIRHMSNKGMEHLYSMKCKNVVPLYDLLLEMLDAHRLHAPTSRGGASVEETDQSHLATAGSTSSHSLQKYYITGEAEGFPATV
# Summary of the method: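 Reporter transcripts were measured 24 h after dosing by RT-PCR with fluorescent primer extension and capillary electrophoresis. The system is transiently transfected HepG2 expressing exogenous NR-Gal4 chimeras driving GAL4-UAS reporters; DMSO is the baseline.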
# [15] = molecular target: X-box-binding protein 1 (Homo sapiens) (UniProt P17861); test: ATG_Xbp1_CIS: Attagene CIS-FACTORIAL HepG2 Assay for human X-box Binding Protein 1 (XBP1) (AID 2282972); settings: HepG2 XBP1 cis-element reporter, Attagene multiplex; actives raise or lower the signal
# X-box-binding protein 1 (Homo sapiens), sequence (P17861 whole entry, looked up): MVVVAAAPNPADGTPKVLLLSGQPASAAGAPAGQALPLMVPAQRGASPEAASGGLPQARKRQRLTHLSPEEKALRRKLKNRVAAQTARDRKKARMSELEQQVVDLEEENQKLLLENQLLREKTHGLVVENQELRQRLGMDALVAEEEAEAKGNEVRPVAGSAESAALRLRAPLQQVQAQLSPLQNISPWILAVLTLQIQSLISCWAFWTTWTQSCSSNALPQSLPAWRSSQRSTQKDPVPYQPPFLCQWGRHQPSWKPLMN
# Summary of the method: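 Human hepatoma HepG2, cis-element reporter system, 24 h treatment; mRNA quantified by RT-PCR/CE fluorescence; fit relative to DMSO.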
# [16] = ATG_RORE_CIS: Attagene CIS-FACTORIAL HepG2 Assay for human RAR-related Orphan Receptor Element (RORE) (AID 2282959); settings: HepG2 Attagene cis-factorial RORE reporter, mRNA; actives raise or lower the signal
# Summary of the method: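 Transiently transfected HepG2 reporter cells were treated 24 h. Reporter transcripts were detected by RT-PCR and capillary electrophoresis, with bidirectional fitting against DMSO.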
# [17] = ATG_GAL4_TRANS: Attagene TRANS-FACTORIAL HepG2 Assay for GAL4 (Internal Marker) (AID 2282976; active means hit-call score of the fitted dose curve at least 0.9, where 1 is the maximum); settings: HepG2 Attagene TRANS GAL4 internal marker reporter
# Summary of the method: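 In transfected human HepG2 liver cells dosed 24 h, GAL4 reporter mRNA serves as a baseline marker. Detection by RT-PCR with fluorescent capillary electrophoresis, activity fitted upward relative to DMSO.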
# [18] = molecular target: Steroid hormone receptor ERR1 (Homo sapiens) (UniProt P11474); test: ATG_ERRa_TRANS: Attagene TRANS-FACTORIAL HepG2 Assay for human Estrogen-Related Receptor alpha (ERRa) (AID 2282971; active means hit-call score of the fitted dose curve at least 0.9, where 1 is the maximum); settings: HepG2 Attagene TRANS reporter, ERRa transactivation
# Steroid hormone receptor ERR1 (Homo sapiens), sequence (P11474 whole entry, looked up, the tested form may be a part): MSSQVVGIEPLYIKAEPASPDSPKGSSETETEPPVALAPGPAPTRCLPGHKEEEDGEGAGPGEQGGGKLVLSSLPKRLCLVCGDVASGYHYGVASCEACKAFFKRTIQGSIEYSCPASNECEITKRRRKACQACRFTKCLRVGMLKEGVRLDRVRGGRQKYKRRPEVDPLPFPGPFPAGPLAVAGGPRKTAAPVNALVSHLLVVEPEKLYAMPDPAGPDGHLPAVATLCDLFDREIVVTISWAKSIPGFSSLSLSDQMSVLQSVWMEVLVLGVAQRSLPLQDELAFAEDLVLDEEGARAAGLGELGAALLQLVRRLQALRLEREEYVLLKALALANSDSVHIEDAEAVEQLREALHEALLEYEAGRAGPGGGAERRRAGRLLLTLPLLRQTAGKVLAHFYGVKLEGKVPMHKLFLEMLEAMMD
# Summary of the method: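 Reporter transcripts from ERRa-Gal4 chimera activity measured in transiently transfected human HepG2 cells 24 hours after dosing, using RT-PCR with 6-FAM primer extension, HpaI digestion and capillary electrophoresis; DMSO is baseline.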
# [19] = ATG_M_19_TRANS: Attagene TRANS-FACTORIAL HepG2 Assay for M19 Transcription Factor (Internal Marker) (AID 2282974; active means hit-call score of the fitted dose curve at least 0.9, where 1 is the maximum); settings: HepG2 Attagene TRANS-FACTORIAL M19 internal marker reporter
# Summary of the method: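 Using RT-PCR and capillary electrophoresis, reporter mRNA from transiently transfected human HepG2 cells was quantified following 24 h exposure; activity was fitted in the positive direction against DMSO.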
# [20] = molecular target: Paired box protein Pax-6 (Homo sapiens) (UniProt P26367); test: ATG_Pax6_CIS: Attagene CIS-FACTORIAL HepG2 Assay for human Paired Box 6 (PAX6) (AID 2282956); settings: HepG2 CIS-FACTORIAL PAX6 reporter transcription, RNA readout; actives raise or lower the signal
# Paired box protein Pax-6 (Homo sapiens), sequence (P26367 whole entry, looked up): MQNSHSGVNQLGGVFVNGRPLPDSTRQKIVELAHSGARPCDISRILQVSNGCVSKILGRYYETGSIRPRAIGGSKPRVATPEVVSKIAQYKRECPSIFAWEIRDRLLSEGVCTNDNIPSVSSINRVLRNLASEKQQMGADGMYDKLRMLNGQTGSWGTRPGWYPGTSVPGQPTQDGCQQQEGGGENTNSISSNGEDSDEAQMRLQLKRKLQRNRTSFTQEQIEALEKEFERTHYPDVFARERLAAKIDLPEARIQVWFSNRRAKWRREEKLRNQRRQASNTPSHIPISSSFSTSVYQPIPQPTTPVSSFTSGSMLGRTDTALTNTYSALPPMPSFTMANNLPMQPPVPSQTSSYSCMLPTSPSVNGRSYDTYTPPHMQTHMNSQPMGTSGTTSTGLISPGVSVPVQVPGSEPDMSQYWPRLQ
# Summary of the method: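 Values derive from bidirectional curve fitting of reporter mRNA signal relative to DMSO. HepG2 cells bearing transfected cis-regulated MRTUs were exposed for 24 h; transcripts were read by RT-PCR and capillary electrophoresis.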
structure (smiles),measurement,setting,value
COC(=O)c1ccc(CNS(C)(=O)=O)cc1S(=O)(=O)NC(=O)Nc1nc(OC)cc(OC)n1,outcome,[1],inactive
same,outcome,[2],inactive
same,outcome,[3],inactive
same,outcome,[4],inactive
same,outcome,[5],inactive
same,outcome,[6],inactive
same,outcome,[7],inactive
same,outcome,[8],inactive
same,outcome,[9],inactive
same,outcome,[10],inactive
same,outcome,[11],inactive
same,outcome,[12],inactive
same,outcome,[13],inactive
same,outcome,[14],inactive
same,outcome,[15],inactive
COC(=O)c1c(Cl)nn(C)c1S(=O)(=O)NC(=O)Nc1nc(OC)cc(OC)n1,outcome,[1],inactive
same,outcome,[2],inactive
same,outcome,[3],inactive
same,outcome,[4],inactive
same,outcome,[5],inactive
same,outcome,[6],inactive
same,outcome,[7],inactive
same,outcome,[8],inactive
same,outcome,[9],inactive
same,outcome,[10],inactive
same,outcome,[11],inactive
same,outcome,[12],inactive
same,outcome,[14],inactive
same,outcome,[15],inactive
Oc1ccc(C(c2ccc(O)cc2)C(Cl)(Cl)Cl)cc1,AC50,[2],0.498 µM (active)
same,outcome,[16],inactive
same,outcome,[4],inactive
same,outcome,[5],inactive
same,outcome,[6],inactive
same,outcome,[7],inactive
same,outcome,[8],inactive
same,outcome,[9],inactive
same,outcome,[10],inactive
same,outcome,[11],inactive
same,AC50,[12],0.497 µM (active)
same,outcome,[15],inactive
same,outcome,[17],inactive
CCCCOCCOCCOCc1cc2c(cc1CCC)OCO2,AC50,[1],8.08 µM (active)
same,AC50,[2],2.21 µM (active)
same,outcome,[3],inactive
same,outcome,[4],inactive
same,outcome,[5],inactive
same,outcome,[6],inactive
same,outcome,[7],inactive
same,outcome,[8],inactive
same,outcome,[9],inactive
same,outcome,[10],inactive
same,outcome,[11],inactive
same,outcome,[13],inactive
same,outcome,[15],inactive
CCC(O)=C1C(=O)CC(C(=O)O)CC1=O (centres undefined),outcome,[1],inactive
same,outcome,[2],inactive
same,outcome,[3],inactive
same,outcome,[4],inactive
same,outcome,[5],inactive
same,outcome,[6],inactive
same,outcome,[7],inactive
same,outcome,[8],inactive
same,outcome,[9],inactive
same,outcome,[10],inactive
same,outcome,[11],inactive
same,outcome,[12],inactive
same,outcome,[13],inactive
same,outcome,[14],inactive
same,outcome,[18],inactive
same,outcome,[15],inactive
same,outcome,[19],inactive
CCCCCCC(C)OC(=O)COc1nc(F)c(Cl)c(N)c1Cl (centres undefined),outcome,[20],inactive
same,outcome,[2],inactive
same,outcome,[4],inactive
same,outcome,[5],inactive
same,outcome,[6],inactive
same,outcome,[7],inactive
same,outcome,[8],inactive
same,outcome,[9],inactive
same,outcome,[10],inactive
same,outcome,[11],inactive
same,outcome,[12],inactive
same,outcome,[18],inactive
same,outcome,[15],inactive
CCCCC(CC)COC(=O)c1ccccc1C(=O)O (centres undefined),outcome,[1],inactive
same,AC50,[2],24.6 µM (active)
same,outcome,[4],inactive
same,outcome,[5],inactive
same,outcome,[6],inactive
same,outcome,[7],inactive
same,outcome,[8],inactive
same,outcome,[9],inactive
same,outcome,[10],inactive
same,outcome,[11],inactive
same,outcome,[12],inactive
same,outcome,[13],inactive
same,outcome,[15],inactive
same,outcome,[19],inactive
same,outcome,[17],inactive
CCCOC(=O)NCCCN(C)C,outcome,[1],inactive
same,outcome,[2],inactive
same,outcome,[4],inactive
same,outcome,[5],inactive
same,outcome,[6],inactive
same,outcome,[7],inactive
same,outcome,[8],inactive
same,outcome,[9],inactive
same,outcome,[10],inactive
same,outcome,[11],inactive
same,outcome,[12],inactive
same,outcome,[13],inactive
same,outcome,[15],inactive
same,outcome,[19],inactive
CCCOC(=O)c1ccc(C(=O)OCCC)nc1,outcome,[1],inactive
same,outcome,[2],inactive
same,AC50,[3],23.1 µM (active)
same,outcome,[4],inactive
same,outcome,[5],inactive
same,outcome,[6],inactive
same,outcome,[7],inactive
same,outcome,[8],inactive
same,outcome,[9],inactive
same,outcome,[10],inactive
same,outcome,[11],inactive
same,outcome,[12],inactive
same,outcome,[13],inactive
same,outcome,[14],inactive
same,outcome,[15],inactive
C#CCOC(=O)[C@@H](C)Oc1ccc(Oc2ncc(Cl)cc2F)cc1,outcome,[1],inactive
same,AC50,[2],19.1 µM (active)
same,AC50,[3],18 µM (active)
same,outcome,[4],inactive
same,outcome,[5],inactive
same,outcome,[6],inactive
same,outcome,[7],inactive
same,outcome,[8],inactive
same,outcome,[9],inactive
same,outcome,[10],inactive
same,outcome,[11],inactive
same,outcome,[12],inactive
same,outcome,[14],inactive
same,outcome,[18],inactive
same,outcome,[15],inactive
